The inhibition is the drop in the measured response relative to a control, in per cent.

The target of the first test is Dual specificity protein kinase CLK3 (Homo sapiens) (UniProt P49761). The conditions noted are these: at 1 µM.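 Note: each value is the mean inhibition of CLK3.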
Dual specificity protein kinase CLK3 (Homo sapiens), sequence (P49761 whole entry, looked up): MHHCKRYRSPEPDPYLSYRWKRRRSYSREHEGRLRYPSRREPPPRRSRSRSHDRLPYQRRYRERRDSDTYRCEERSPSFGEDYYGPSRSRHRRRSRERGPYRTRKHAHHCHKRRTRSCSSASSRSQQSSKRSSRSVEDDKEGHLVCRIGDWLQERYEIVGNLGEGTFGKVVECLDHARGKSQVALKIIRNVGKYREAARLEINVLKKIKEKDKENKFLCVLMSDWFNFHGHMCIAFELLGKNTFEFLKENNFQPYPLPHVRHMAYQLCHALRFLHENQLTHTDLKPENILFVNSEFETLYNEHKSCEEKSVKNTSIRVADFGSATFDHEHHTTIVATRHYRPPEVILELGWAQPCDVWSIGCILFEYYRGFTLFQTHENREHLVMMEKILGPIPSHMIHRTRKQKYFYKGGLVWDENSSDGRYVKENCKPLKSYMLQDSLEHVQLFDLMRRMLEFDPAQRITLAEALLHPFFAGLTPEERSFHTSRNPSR
With `Cc1ccc(C(=O)NC2CCCCC2)cc1-c1ccc(C(=O)NCC2CC2)cc1`, the inhibition stood at 1.19%.
Still for that read-out and setting: to `COc1cc2c(cc1Nc1nc(N3CCc4ccccc43)c3cc[nH]c3n1)N(C(=O)CN(C)C)CC2` belongs 2.24%.
For `CC1=C(C(=O)Nc2ccc3[nH]ncc3c2)C(c2ccc(Cl)c(Cl)c2)CC(=O)N1` (centres undefined), the inhibition amounted to 2.49%.
The same measure, in the same setting: the figure for `Nc1ncnc2occ(-c3ccc(NC(=O)Nc4cc(C(F)(F)F)cc(C(F)(F)F)c4)cc3)c12` is 1.36%; for `CS(=O)(=O)CCNCc1nc(-c2ccc3ncnc(Nc4ccc(F)c(Cl)c4)c3c2)cs1` it is 0.43%; for `COc1ccccc1Nc1ncc(-c2ccccc2)o1` it is 0.51%.
On the same count and under the same terms, to `CCn1c(-c2nonc2N)nc2cncc(C(=O)N3CCNCC3)c21` belongs 1.12%; to `CS(=O)(=O)Nc1ccc(N/C=C2\C(=O)Nc3ccccc32)cc1`, 1.06%; to `CNC(=O)c1cncc(/C=C/c2c(Cl)cccc2Cl)c1`, -3.4%.
Still for that read-out and setting: to `Fc1cccc(COc2ccc(Nc3ncnc4sc(-c5cccs5)cc34)cc2Cl)c1` belongs -0.15%; to `N#Cc1c(NC(=O)c2cccc3ccccc23)sc2c1CCCC2`, 1.09%.
`CCc1cccc(NC(=O)Nc2ccc(Oc3ccc4nc(NC(=O)OC)[nH]c4c3)cc2)c1`: the inhibition worked out at 0.82%.
For the compound `CCn1c(-c2nonc2N)nc2ccncc21`, the inhibition stood at 0.52%.
The same measure, in the same setting: the figure for `O=C1Nc2ccc(C(=O)c3ccco3)cc2C1=Cc1cc(Cl)c(O)c(Cl)c1` is 63.8%; for `CS(=O)(=O)CCNCc1ccc(-c2ccc3ncnc(Nc4ccc(OCc5ccccc5)c(Cl)c4)c3c2)o1` it is -0.47%; for `CCn1c(-c2nonc2N)nc2cncc(C(=O)N3CC[C@H](N)C3)c21` it is 1.82%.
The same measure, in the same setting: to `Cc1cccc(-c2n[nH]cc2-c2ccc3ncccc3n2)n1` belongs -3.14%; to `CCCN1CCC=C(c2ccc(Nc3nc(Nc4ccccc4C(N)=O)c4cc[nH]c4n3)c(C)c2)C1`, 6.97%.

A further test addresses Dual specificity tyrosine-phosphorylation-regulated kinase 1A (Homo sapiens) (UniProt Q13627). The conditions noted are these: at 0.1 µM.
For `COc1cc2ncn(-c3cc(OCc4ccccc4C(F)(F)F)c(C(N)=O)s3)c2cc1OC`, the inhibition is -1.02%.
The same measure, in the same setting: the figure for `CCn1c(-c2nonc2N)nc2c(N3CCCC3)nccc21` is 3.13%; for `COc1ccc(-c2coc3ncnc(N)c23)cc1` it is 3.61%.
Same read-out and setting: to `Nc1nc(-c2ccc3c(c2)C(=Cc2cc(Br)c(O)c(Br)c2)C(=O)N3)cs1` belongs 1.71%; to `CS(=O)(=O)CCN(CC#N)Cc1ccc(-c2ccc3ncnc(Nc4ccc(OCc5cccc(F)c5)c(Cl)c4)c3c2)o1`, -2.78%; to `COc1ccc(-c2nn3ncccc3c2-c2ccnc(Nc3ccc(Cl)c(C(F)(F)F)c3)n2)cc1`, -0.17%.
Take `Cc1ccc(NC(=O)c2ccnc(N3CCCC3)c2)cc1-c1ccc(C(=O)NCC2CC2)cc1`: the inhibition came out at 0.13%.
On to `CC(C)=Cc1cccc2c1/C(=N/Nc1ccc(S(N)(=O)=O)cc1)C(=O)N2`, for which the inhibition was -1.42%.
Still for that read-out and setting: the figure for `COc1cc2ncn(-c3cc(O[C@@H](C)c4ccccc4Cl)c(C(N)=O)s3)c2cc1OC` is 4.47%; for `CCCN1CCC(Oc2cc(Nc3nc(Nc4cccc(F)c4C(N)=O)c4cc[nH]c4n3)c(OC)cc2Cl)CC1` it is 2.64%.
On the same count and under the same terms, to `Cc1nnc(-c2ccc(C)c(-c3ccc(C(=O)Nc4cccc(C#N)c4)cc3)c2)o1` belongs 0.92%; to `NS(=O)(=O)c1ccc(N/N=C2\C(=O)Nc3ccc(C(=O)NCCc4c[nH]cn4)cc32)cc1`, 6.64%; to `CC1=C(C(=O)Nc2ccc3[nH]ncc3c2)C(c2ccc3ccccc3c2)CC(=O)N1` (centres undefined), 3.4%.
Turning to `NCc1ccc(-c2nc(-c3ccc(Cl)c(O)c3)c(-c3ccncc3)[nH]2)cc1`, the inhibition amounted to 3.51%.
Turning to `COc1cc(C=NNc2ncnc3c2cnn3-c2ccccc2)ccc1O`, the inhibition stood at 4.3%.
Still for that read-out and setting: to `Cc1ccc(C(=O)NC2CCCCC2)cc1-c1ccc(C(=O)NCC2CC2)cc1` belongs 0.7%; to `COc1cc2c(cc1Nc1nc(N3CCc4ccccc43)c3cc[nH]c3n1)N(C(=O)CN(C)C)CC2`, 0.78%.
`CC1=C(C(=O)Nc2ccc3[nH]ncc3c2)C(c2ccc(Cl)c(Cl)c2)CC(=O)N1` (centres undefined): the inhibition was -0.12%.
With `Nc1ncnc2occ(-c3ccc(NC(=O)Nc4cc(C(F)(F)F)cc(C(F)(F)F)c4)cc3)c12`, the inhibition came out at 0.09%.
Consider `CS(=O)(=O)CCNCc1nc(-c2ccc3ncnc(Nc4ccc(F)c(Cl)c4)c3c2)cs1`, for which the inhibition was 0.63%.
As for `COc1ccccc1Nc1ncc(-c2ccccc2)o1`, the inhibition was 2.5%.
On to `CCn1c(-c2nonc2N)nc2cncc(C(=O)N3CCNCC3)c21`, for which the inhibition came out at 3.49%.
On to `CS(=O)(=O)Nc1ccc(N/C=C2\C(=O)Nc3ccccc32)cc1`, for which the inhibition came to 0.92%.
Regarding `CNC(=O)c1cncc(/C=C/c2c(Cl)cccc2Cl)c1`, the inhibition is -1.12%.
Still for that read-out and setting: to `Fc1cccc(COc2ccc(Nc3ncnc4sc(-c5cccs5)cc34)cc2Cl)c1` belongs 1.88%; to `N#Cc1c(NC(=O)c2cccc3ccccc23)sc2c1CCCC2`, 1.07%.

The values above are taken from ChEMBL document CHEMBL1961873, “Compounds: GSK PKIS; Assays: Nanosyn kinase panel” (2012).
